Measured values: PubChem BioAssay AID1159580 (chemical genetic matrix, 2015)
Out of some 5,500 compounds screened, about 2,000 (36%) were called active. Another 18% or so got no clear call; they are omitted. Rule as the data show it: active = normalized growth mostly below about 0.91 (no sharp cut-off); inconclusive = no clear call, values can overlap the other calls; inactive = mostly above about 0.92. This is one part of the list.

Assay: chemical genetic growth profiling, strain panel (AID 1159580);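 also: tested at 20 µM; growth read once vehicle control cultures reached saturation at 30 °C; 1 = growth at the plate median or of vehicle wells; lower values mean less growth of the strain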
Conditions: S. cerevisiae deletion strains, growth OD
[1] = locus YDL101C, strain DUN1, active compounds read low
[2] = locus YHR030C, strain SLT2, active compounds read low
[3] = locus YHR079C, strain IRE1, active compounds read low
[4] = locus YJL095W, strain BCK1, active compounds read low
[5] = locus YJR066W, strain TOR1, active compounds read low
[6] = locus YLR113W, strain HOG1, active compounds read low
[7] = locus YNL183C, strain NPR1, active compounds read low
[8] = locus YOR231W, strain MKK1, active compounds read low
[9] = locus YPL256C, strain CLN2, active compounds read low

Measured: normalized growth

COc1nc(N)nc(SC)n1
inactive: locus YAL013W, strain DEP1, active compounds read low 0.995 | locus YBR229C, strain ROT2, active compounds read low 1 | locus YCL061C, strain MRC1, active compounds read low 0.988 | [1] 1 | locus YDR150W, strain NUM1, active compounds read low 1 | locus YEL061C, strain CIN8, active compounds read low 0.989 | locus YGR078C, strain PAC10, active compounds read low 1.02 | locus YGR229C, strain SMI1, active compounds read low 0.985 | [2] 1.05 | locus YHR087W, strain rtc3, active compounds read low 0.992 | locus YJR043C, strain POL32, active compounds read low 0.987 | locus YJR075W, strain HOC1, active compounds read low 0.987 | locus YKL190W, strain CNB1, active compounds read low 0.974 | locus YLR039C, strain RIC1, active compounds read low 0.97 | locus YLR058C, strain SHM2 (second series), active compounds read low 0.989 | locus YLR085C, strain ARP6, active compounds read low 0.984 | locus YLR262C, strain YPT6, active compounds read low 0.974 | locus YML094W, strain GIM5, active compounds read low 1.12 | locus YMR219W, strain ESC1, active compounds read low 0.993 | locus YMR263W, strain SAP30, active compounds read low 0.984 | locus YNL128W, strain TEP1, active compounds read low 0.979 | locus YNL153C, strain GIM3, active compounds read low 1 | locus YNL298W, strain CLA4 (second series), active compounds read low 0.98 | locus YNL322C, strain KRE1, active compounds read low 1 | locus YNR030W, strain Alg12, active compounds read low 1.02 | locus YOL006C, strain TOP1, active compounds read low 0.978 | locus YPL055C, strain LGE1, active compounds read low 1.01 | locus YPL241C, strain CIN2, active compounds read low 1.14 | locus YPR135W, strain CTF4, active compounds read low 1.03

COc1cc(C(=O)Oc2c(Cl)cc(Cl)cc2C=Nc2cccc([N+](=O)[O-])c2)cc(OC)c1OC
inactive: locus YAR019C, strain CDC15, active compounds read low 0.959 | locus YBL105C, strain PKC1, active compounds read low 0.971 | locus YBR135W, strain CKS1, active compounds read low 0.973 | locus YBR136W, strain MEC1, active compounds read low 0.977 | locus YBR160W, strain CDC28, active compounds read low 0.98 | locus YDL017W, strain CDC7, active compounds read low 0.982 | locus YDL028C, strain MPS1, active compounds read low 0.962 | [1] 0.985 | locus YDL108W, strain KIN28, active compounds read low 0.971 | locus YDL132W, strain cdc53, active compounds read low 0.962 | locus YDR052C, strain DBF4, active compounds read low 0.987 | locus YDR054C, strain cdc34, active compounds read low 0.956 | locus YDR226W, strain ADK1, active compounds read low 0.964 | locus YFL009W, strain cdc4, active compounds read low 0.958 | locus YFL029C, strain CAK1, active compounds read low 0.98 | locus YFR003C, strain YPI1, active compounds read low 0.976 | locus YFR028C, strain CDC14, active compounds read low 0.965 | locus YIL147C, strain SLN1, active compounds read low 0.973 | locus YJL128C, strain PBS2, active compounds read low 0.921 | locus YJR016C, strain ILV3, active compounds read low 0.988 | locus YJR066W, strain TOR1 (second series), active compounds read low 0.801 | locus YKL193C, strain SDS22, active compounds read low 0.979 | locus YKL203C, strain TOR2, active compounds read low 0.738 | locus YMR001C, strain CDC5, active compounds read low 0.981 | locus YMR277W, strain FCP1, active compounds read low 0.972 | locus YNL006W, strain LST8, active compounds read low 0.995 | locus YNL161W, strain CBK1, active compounds read low 0.982 | locus YNL207W, strain RIO2, active compounds read low 0.966 | locus YNL222W, strain SSU72, active compounds read low 0.98 | locus YOL078W, strain AVO1, active compounds read low 0.978 | locus YOR329C, strain SCD5, active compounds read low 0.985 | locus YPL209C, strain IPL1, active compounds read low 0.978 | locus YPR025C, strain CCL1, active compounds read low 0.973 | locus YPR106W, strain ISR1, active compounds read low 0.959 | locus YPR111W, strain DBF20, active compounds read low 0.928 | strain NNK1, active compounds read low 0.963 | strain TSCII, active compounds read low 0.982
active: locus YDL214C, strain PRR2, active compounds read low 0.607 | locus YDR477W, strain SNF1, active compounds read low 0.626 | locus YER123W, strain YCK3, active compounds read low 0.415 | locus YER133W, strain GLC7, active compounds read low 0.59 | locus YFR019W, strain FAB1, active compounds read low 0.706 | locus YGR040W, strain KSS1, active compounds read low 0.648 | locus YGR052W, strain FMP48, active compounds read low 0.561 | locus YGR092W, strain DBF2, active compounds read low 0.336 | [2] 0.387 | [3] 0.438 | locus YHR082C, strain KSP1, active compounds read low 0.569 | locus YHR205W, strain SCH9, active compounds read low 0.473 | [4] 0.473 | locus YJL157C, strain FAR1, active compounds read low 0.629 | [5] 0.427 | locus YKL048C, strain ELM1, active compounds read low 0.776 | locus YKL067W, strain YNK1, active compounds read low 0.613 | locus YKL101W, strain HSL1, active compounds read low 0.678 | [6] 0.577 | locus YLR133W, strain CKI1, active compounds read low 0.621 | locus YLR403W, strain SFP1, active compounds read low 0.51 | locus YML070W, strain DAK1, active compounds read low 0.642 | locus YMR205C, strain PFK2 (second series), active compounds read low 0.646 | locus YNL020C, strain ARK1, active compounds read low 0.597 | [7] 0.54 | locus YNL307C, strain MCK1 (second series), active compounds read low 0.566 | locus YOL136C, strain PFK27, active compounds read low 0.597 | locus YOR061W, strain CKA2, active compounds read low 0.576 | locus YOR119C, strain RIO1, active compounds read low 0.642 | [8] 0.494 | locus YPL031C, strain PHO85, active compounds read low 0.6 | locus YPL153C, strain RAD53, active compounds read low 0.619 | locus YPL204W, strain HRR25, active compounds read low 0.58 | [9] 0.481

CC(=O)Oc1cc(C)c2c(c1C=O)Oc1c(c(C)c(OC(C)=O)c3c1C(OC(C)=O)OC3=O)OC2=O (stereo not drawn)
active: [6] 0.821
inactive: [2] 0.877 | [3] 0.883 | [4] 0.905 | [5] 0.857 | [7] 0.853 | [8] 0.876 | [9] 0.829
